In the library only some 10% were active in any assay of this set; here they are far more common.
Luc counter – Counterscreen for Luciferase (Kinase-Glo TM) Inhibition | Kinase-Glo luciferase, ATP luminescence, 8 min | Potency, µM (titrated, usually from 38.3 µM), most hits filed as inhibitors | actives 0.28% (n = 200,000); active = well fitted inhibition curve with a large enough effect; inconclusive = small, poorly fitted or top-dose-only effect; also: nearly all actives have a fitted effect of over 60% in size
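Kinase-Glo luciferase light output from ATP and luciferin was measured with 10 uM ATP, within the enzyme's linear range. Buffer: 50 mM imidazole pH 7.2, 50 mM KCl, 7 mM MgCl2, 0.01% Tween 20, 0.05% BSA; luminescence read after 8 min at ambient temperature.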
PNC inhibitor – High Content Assay for Compounds that inhibit the Assembly of the Perinucleolar Compartment; AID 2417, 2010; PC3M PTB-GFP, PNC prevalence imaging, 16 h; hits give low values; actives 3.1% (n = 140,000); activity change (PNC), negative = inhibition, % at 10 µM;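 active = readout at or below -70, meaning at least 70% loss of cells showing the perinucleolar compartment, a nuclear body marking cancer cells; inconclusive = readout between -30 and a set limit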
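Compounds are pinned in duplicate onto adhered PC3M cells stably expressing GFP-tagged PTB and incubated 16 h at 37 C. Cells are then fixed, nuclei stained with Hoechst, and PNC-positive cells counted.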
ALDH1A1 block – qHTS Assay for Inhibitors of Aldehyde Dehydrogenase 1 (ALDH1A1) | actives 7.3% (n = 220,000) | AID 1030, 2008 | Potency, µM (highest dose often 75.3 µM), usual class: inhibitors | Aldehyde dehydrogenase 1A1 (Homo sapiens), P00352 | Purified ALDH1A1, NADH fluorescence, propionaldehyde substrate
Lamin A splicing – qHTS Assay for Modulators of Lamin A Splicing | actives 0.01% (n = 200,000) | HeLa LMNA splicing GFP/RFP minigene ratio, 48 h | Potency, µM (doses to about 46.1 µM), hits mostly inhibitors; active = well fitted inhibition curve with a large enough effect in the signal ratio, with a control signal flat, not every such curve was filed as active; inconclusive = small, poorly fitted or top-dose-only effect, or effect the other way, or a change in a side signal; the % refers to the signal ratio
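Read-out is the ratio of GFP to DsRed2 object intensity, acquired by 488 nm laser-scanning cytometry on HeLa lamin A-EGFP minigene reporter cells. Compound incubation 48 hrs at 37 °C in Opti-MEM with 2% FBS; DMSO 0.5% final.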
HPGD block – qHTS Assay for Inhibitors of HPGD (15-Hydroxyprostaglandin Dehydrogenase). 15-hydroxyprostaglandin dehydrogenase [NAD(+)] (Homo sapiens), P15428. purified HPGD, NADH fluorescence kinetic, PGE2 substrate. Potency, µM, most hits filed as inhibitors. actives 4.3% (n = 150,000). AID 894, 2007
Target sequence (P15428 whole entry, looked up): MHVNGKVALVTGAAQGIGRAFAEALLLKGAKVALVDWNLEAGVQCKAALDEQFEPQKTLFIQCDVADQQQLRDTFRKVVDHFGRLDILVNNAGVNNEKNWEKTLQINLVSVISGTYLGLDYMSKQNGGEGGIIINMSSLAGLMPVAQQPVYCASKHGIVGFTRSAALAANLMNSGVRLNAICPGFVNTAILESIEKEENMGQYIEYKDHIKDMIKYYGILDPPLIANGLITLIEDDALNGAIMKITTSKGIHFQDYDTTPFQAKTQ
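NADH formation kinetics: reaction with 30 uM PGE2 and 1 mM NAD+ (final), 20 nM enzyme, Tris-HCl pH 8 with Tween 20, after 15 min compound preincubation at room temperature. Fluorescence change, last versus first of five reads.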
A number is an active result; . = inactive; ? = inconclusive; / = no result shown. Unless noted, calls follow the shape of the dose curve; as a rule, active = well fitted inhibition curve with a large enough effect (not every such curve was filed as active); inconclusive = small, poorly fitted or top-dose-only effect, or another doubt; inactive = no such curve, though single readings can be large or run the other way.

SMILES	Luc counter	PNC inhibitor	ALDH1A1 block	Lamin A splicing	HPGD block
Cc1cc(C(F)(F)F)nc(SCC(=O)NC2CC3CCC2C3)n1 (stereo not drawn)	.	.	.	.	20µM
Cc1ccc(C)c(NC(=S)NNC(=O)c2csc(C)c2C)c1	.	?	.	.	.
O/N=C(\c1ccc(Cl)cc1)c1cc2ccccc2o1	.	?	.	?	25.1µM
COc1cc(C=O)ccc1OCCSc1ccc(C)cc1	.	.	?	.	18µM
O=[N+]([O-])c1cccc(-c2ccc(/C=N/n3c(-c4ccccc4)n[nH]c3=S)o2)c1	.	?	.	.	?
CC1CCN(S(=O)(=O)c2nnc(NC(=O)c3cccc(Cl)c3)s2)CC1	/	/	/	.	/
CN(C)S(=O)(=O)c1cccc2c1C(=O)c1ccccc1C2=O	.	.	?	.	.
O=C1N=C(N2CCC(Cc3ccccc3)CC2)S/C1=C/c1cn[nH]c1-c1ccccc1	.	.	.	.	25µM
COC(=O)c1cn(CCOc2ccc(C)cc2)c2ccccc12	.	-82.3	.	?	.
CN1/C(=C\C=N\O)C(C)(C)c2ccccc21	.	/	.	.	/
COc1cc(OC)c(NC(=O)Cn2c(=O)oc3cc(S(=O)(=O)N4CCCC4)ccc32)cc1Cl	/	/	/	.	/
Cc1cc(C)nc(SCC(=O)Nc2ncc(Cc3ccc(Cl)c(Cl)c3)s2)n1	.	-113	.	.	.
CCN1C(=O)c2cccc3c(S(=O)(=O)Nc4ccccc4OC)ccc1c23	.	.	4.5µM	?	.
O=C(Nc1ccc2c(c1)OCO2)C1CCCN1C(=O)NCc1ccccc1 (stereo not drawn)	.	.	.	.	.
COC(=O)C/C=C1\c2ccc3c(c2[C@@H](OC)[C@@H]1C)OCO3	.	/	.	/	.
CN1CCN(C(CNS(=O)(=O)c2ccc(F)cc2)c2cccnc2)CC1 (stereo not drawn)	.	-100	.	.	.
CCNC(=S)N=Nc1c(O)[nH]c2ccc([N+](=O)[O-])cc12	.	/	.	.	/
O=C(CC1N=C2c3ccccc3N=C(SCc3ccccc3F)N2C1=O)NCc1cccs1 (stereo not drawn)	/	/	/	.	/
CCc1ccc(S(=O)(=O)Nc2cc(SCC(=O)O)c(O)c3ccccc23)cc1	.	/	14µM	/	/
Cc1ccc(-n2nc(C)c3c2OC(N)=C(C#N)C3c2ccccc2F)cc1 (stereo not drawn)	.	.	3.98µM	.	.
Cc1ccc2cc(CN(CCN3CCOCC3)Cc3nnnn3Cc3ccco3)c(=O)[nH]c2c1C	.	.	5.01µM	.	.
Cc1ccc(CCNC(=O)C2CCCN(C(=O)c3cc4sccc4n3C)C2)cc1 (stereo not drawn)	.	.	8.9µM	?	.
COc1ccc(Cl)cc1NC(=O)CNCC(c1ccccc1)N(C)C (stereo not drawn)	.	/	?	/	/
Cn1c(Cc2ccccc2)nnc1SCC(=O)NC1CCCCC1	.	.	.	.	.
Cc1c(Cl)c([N+](=O)[O-])nn1CCCC(=O)Nc1sc2c(c1C#N)CCC2	.	?	13µM	.	?
SMILES	Luc counter	PNC inhibitor	ALDH1A1 block	Lamin A splicing	HPGD block
O=C(N/N=C\c1ccco1)Nc1cccc(Cl)c1	.	.	28µM	.	.
O=C(CCCN1C(=O)CSc2ncccc21)N1CCN(Cc2ccccc2)CC1	.	.	22.4µM	.	.
CCOc1ccccc1N(CC(=O)Nc1ccc2c(c1)OCCO2)S(C)(=O)=O	.	-125	.	?	.
O=C(CSc1nc2cc(Cl)ccc2o1)c1cccs1	.	?	.	.	14µM
CCN(CC)c1ccc2c(Cl)c(Br)c(=O)oc2c1	.	.	3.2µM	?	.
O=C(/C=C/c1ccco1)NCCCN1CCOCC1	.	/	?	/	/
COc1ccc(OCC(=O)Nc2cc(-c3ccccc3F)nn2-c2ccccc2)cc1	/	/	/	.	/
